Experiment [1] is described as follows: Cellular Toxicity (caspase-3) HepG2 (AID 654).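 Also: cells exposed to compound for 16 hours before reading; 0% = DMSO alone and 100% = caspase signal from 100 µM tamoxifen.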 The gist of the method: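 Caspase 3/7 activation in HepG2 is measured as rising luminescence after a 16 hr treatment at 37 °C. Values are scaled between DMSO basal and 100 uM tamoxifen, and AC50 is fitted with the Hill equation.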
Experiment [2] in a line: Cellular Toxicity (caspase-3) Jurkat (AID 655).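 Also: cells exposed to compound for 16 h at 37 °C before reading.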 The gist of the method: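 Jurkat cells (5000/well) in complete medium exposed 16 h at 37 C; caspase-3/7 activity read by Caspase-Glo luminescence after 20 min at room temperature. Normalized to DMSO and 100 uM tamoxifen; AC50 from Hill fits.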
Experiment [3] is described as follows: Cellular Toxicity (caspase-3) HUV-EC-C (AID 656).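 Also: 0% = DMSO basal and 100% = 100 µM tamoxifen.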 The procedure, abridged: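 HUV-EC-C cells (1000/well) in complete medium, compound-treated 16 h at 37 °C; caspase-3/7 activity read by Caspase-Glo 3/7 luminescence. Normalized to DMSO (basal) and 100 uM tamoxifen (100%); AC50 from Hill-equation concentration-response fits.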
Experiment [4] is described as follows: Cellular Toxicity (caspase-3) BJ (AID 658).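 Also: 0% = DMSO basal and 100% = 10 µM staurosporine.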 The gist of the method: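 Caspase-Glo 3/7 luminescence, read 1 hr after reagent at room temperature, in normal BJ fibroblasts exposed 16 hours at 37 °C. AC50 values from Hill-equation concentration-response, scaled between DMSO basal and 10 uM staurosporine as 100%.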
Experiment [5] in a line: Cellular Toxicity (caspase-3) MRC-5 (AID 659).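 Also: 0% = DMSO basal and 100% = 10 µM staurosporine.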 As to conditions: Potency: caspase-3 activation. The procedure, abridged: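 Luminescent Caspase-Glo 3/7 read-out (1 h, room temperature) after a 16 h, 37 °C compound exposure of MRC-5 lung fibroblasts at 1500 cells/well. Concentration-response AC50 from Hill equation; 0% DMSO, 100% 10 uM staurosporine.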
The nature of experiment [6]: Cellular Toxicity (caspase-3) Mesangial (AID 660).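 Also: cells exposed to compound for 16 h before the caspase read.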 The gist of the method: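 Seed cells derived from normal human renal glomeruli, incubate 5 h, add compounds across concentrations and incubate 16 h at 37 °C. Caspase 3/7 activation is then quantified by luciferase light, with AC50 derived by Hill modeling.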
The nature of experiment [7]: Cellular Toxicity (caspase-3) SK-N-SH (AID 661).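 Also: 0% = DMSO basal and 100% = 10 µM staurosporine.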 As to conditions: SK-N-SH caspase-3 activation, qHTS; caspase-3 activation: at 91.7 µM (top of the series), DMSO as zero, staurosporine as full. The procedure, abridged: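 Cells were seeded and incubated 5 hr at 37 °C, dosed with compound over a concentration range for 16 hr, then given Caspase-Glo 3/7 reagent for 1 hr at room temperature before luminescence reading.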
(In general: qHTS replaces the single test concentration by a dilution series.)

Experiment [8] can be described thus: Cellular Toxicity (caspase-3) Hek293 (AID 664).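 Also: cells exposed to compound for 16 h at 37 °C before readout.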 The gist of the method:
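qHTS, HEK293 (human embryonic kidney), 16 h cpd exposure in complete medium. Caspase-3/7 activation = luminescence increase; normalized to DMSO/100 uM tamoxifen; Hill-fit AC50.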

The nature of experiment [9]: Cellular Toxicity (caspase-3) N2a (AID 665).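 Also: compound exposure lasted 16 h at 37 °C before readout.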 The procedure, abridged: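 Caspase-3/7 activation, measured as increased luminescence from aminoluciferin release, is quantified in mouse N2a cells exposed to compounds for 16 h. Values are normalized to DMSO and 10 uM staurosporine, with AC50 derived by Hill modelling.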
Experiment [10] is described as follows: Cellular Toxicity (caspase-3) Renal Proximal Tubule (AID 667).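 Also: cells exposed to compound for 16 hours at 37 °C before detection; 0% = DMSO basal and 100% = 10 µM staurosporine.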 The gist of the method:
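Freshly isolated primary rat kidney proximal tubule cells, 1000/well, treated 16 hr at 37 °C, then Caspase-Glo 3/7 luminescence after 1 hr. Normalized to DMSO and 10 uM staurosporine; AC50 from Hill fit.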

For experiment [11], the target named is Guanine nucleotide-binding protein G(i) subunit alpha-1 (Homo sapiens) (UniProt P63096). The experiment is described as follows: qHTS Assay for Inhibitors of RGS12 GoLoco Motif Activity (Green Fluorophore) (AID 879).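 Also: 0% = labeled peptide with Gαi1 and full inhibition = labeled peptide alone without protein; negative values mean loss of peptide binding seen as reduced polarization.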 The gist of the method:
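A drop in FITC polarization marked displacement of the FITC-tagged RGS12 GoLoco peptide (10 nM) from Gαi1 (50 nM). Compounds were incubated 10 min at room temperature in Tris pH 7.5 buffer containing 150 mM NaCl, 0.1 mM GDP and 0.05% NP40; unlabeled peptide titration served as control.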

A short description of experiment [12]: Confirmation and Secondary Assay for Modulators of Hemoglobin Beta Chain Splicing at IVS2 654 locus (AID 910).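 Also: HeLa cells stably carrying EGFP split by mutant beta-globin IVS2-654 intron; per-well total GFP intensity by laser scanning cytometry after 2-day treatment; % of control where 0% means no effect.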 The gist of the method: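 Readout: per-well total peak green fluorescence (488 nm ex, 500–520 nm em) from objects 5–250 µm, reflecting correct splicing of an EGFP-654 reporter. Compounds were applied for 2 days at 37 °C to overnight-plated HeLa EGFP-654 cells; controls were DMSO and 500 nM IVS2-654 PNA.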

For experiment [13], the target named is Cytochrome P450 2C9 (Homo sapiens) (UniProt P11712). The experiment is described as follows: qHTS Assay for Inhibitors and Substrates of Cytochrome P450 2C9 (AID 883). Also: nearly all actives have a fitted effect of over 60% in size. Also: potency is read from the fitted curve at half-maximal effect. The procedure, abridged:
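Luminescent read-out of deoxyluciferin hydroxylation, normalized to 57uM sulphaphenazole (AC100). Reaction: 10nM enzyme, 100uM Luciferin-H (equal to KM), 25mM KPO4, 10 min compound preincubation, then 60 min with NADPH regeneration, both at 37C.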

The target of experiment [14] is Cytochrome P450 2D6 (Homo sapiens) (UniProt P10635). Description: qHTS Assay for Inhibitors and Substrates of Cytochrome P450 2D6 (AID 891). Also: nearly all actives have a fitted effect of over 60% in size. Also: potency is read from the fitted curve at half-maximal effect. The procedure, abridged:
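Luminescent read-out of luciferin formed by 5 nM human CYP2D6 demethylating 30 uM Luciferin-ME EGE (Km level) over 60 min at room temperature after NADPH regeneration addition. Data normalized to full inhibition by 1.43 uM quinidine.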

Experiment [15] can be described thus: qHTS Assay for Identification of Small Molecule Antagonists for NFkB Signaling Pathway (AID 895; active = well fitted inhibition curve with a large enough effect in the signal ratio, with a control signal flat, not every such curve was filed as active; the % refers to the signal ratio; also: % is scaled to controls: 0 for no effect and ±100 for the full control effect). The gist of the method:
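Beta-lactamase reporter read-out (460 and 530 nm emission ratio, 405 nm excitation, 2 hrs substrate loading RT) after 5 hr stimulation with 10 pM TNF alpha in compound-treated NFkB-bla ME-180 cells in low-serum medium.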

Experiment [16] addresses Cytochrome P450 2C19 (Homo sapiens) (UniProt P33261). Description: qHTS Assay for Inhibitors and Substrates of Cytochrome P450 2C19 (AID 899). Also: % is scaled to controls: 0 for no effect and ±100 for the full control effect; nearly all actives have a fitted effect of over 60% in size. The procedure, abridged:
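Luminescence readout of luciferin formed from 10uM Luciferin-H EGE (KM level) by 5 nM CYP2C19 in 50mM KPO4. 60 min NADPH-driven reaction at 37C after 10 min compound preincubation; data scaled to 57uM ketoconazole inhibition.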

For experiment [17], the target named is Cytochrome P450 3A4 (Homo sapiens) (UniProt P08684). Description: qHTS Assay for Inhibitors and Substrates of Cytochrome P450 3A4 (AID 884). Also: % is scaled to controls: 0 for no effect and ±100 for the full control effect; nearly all actives have a fitted effect of over 50% in size. The gist of the method:
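Luminescent readout of luciferin produced by CYP3A4 (20 nM) dealkylation of Luciferin-PPXE, 25 uM (its KM). NADPH-driven reaction ran 60 min at RT after 10 min compound preincubation; data scaled to 57 uM ketoconazole as 100% inhibition.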

The nature of experiment [18]: qHTS Assay for Identification of Small Molecule Agonists for Thrombopoietin (TPO) Signaling Pathway (AID 917). Also: % is scaled to controls: 0 for no effect and ±100 for the full control effect. The procedure, abridged: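 Stimulation at the TPO EC50 (26 pM final) was used to detect activators. Ba/F3 mouse cells bearing human TPO receptor and a luciferase reporter under the Glycoprotein IIb promoter were exposed to compounds for 24 hrs at 37 C.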

Molecules are shown by their SMILES. “And” between values parts separate entries of the source, which are not always exact repeats. Identical values can stand only once. A number with no mark means an inactive call. Records with an inconclusive call do not appear. The source made the active and inactive calls. Unless noted, calls follow the shape of the dose curve; as a rule, active = well fitted curve in the direction sought with a large enough effect; inconclusive = small, poorly fitted or top-dose-only effect, or another doubt; inactive = no such curve, though single readings can be large; an effect the other way counts as inactive or inconclusive.

Chain of Cytochrome P450 3A4 (Homo sapiens) (P08684 whole entry, looked up): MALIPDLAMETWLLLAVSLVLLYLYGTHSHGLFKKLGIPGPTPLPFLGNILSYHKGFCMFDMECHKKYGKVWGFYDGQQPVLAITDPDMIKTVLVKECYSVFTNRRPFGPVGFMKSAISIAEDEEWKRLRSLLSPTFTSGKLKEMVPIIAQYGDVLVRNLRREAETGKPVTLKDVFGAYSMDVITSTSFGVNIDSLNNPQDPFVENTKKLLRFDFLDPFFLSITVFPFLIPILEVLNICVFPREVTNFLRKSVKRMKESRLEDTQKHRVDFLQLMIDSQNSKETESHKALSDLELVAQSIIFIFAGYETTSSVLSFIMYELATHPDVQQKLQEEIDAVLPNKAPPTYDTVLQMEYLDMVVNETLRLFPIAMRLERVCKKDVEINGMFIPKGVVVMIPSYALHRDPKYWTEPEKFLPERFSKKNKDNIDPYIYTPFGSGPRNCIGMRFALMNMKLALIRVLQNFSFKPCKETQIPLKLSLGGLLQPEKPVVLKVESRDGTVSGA
Chain of Guanine nucleotide-binding protein G(i) subunit alpha-1 (Homo sapiens) (P63096 whole entry, looked up): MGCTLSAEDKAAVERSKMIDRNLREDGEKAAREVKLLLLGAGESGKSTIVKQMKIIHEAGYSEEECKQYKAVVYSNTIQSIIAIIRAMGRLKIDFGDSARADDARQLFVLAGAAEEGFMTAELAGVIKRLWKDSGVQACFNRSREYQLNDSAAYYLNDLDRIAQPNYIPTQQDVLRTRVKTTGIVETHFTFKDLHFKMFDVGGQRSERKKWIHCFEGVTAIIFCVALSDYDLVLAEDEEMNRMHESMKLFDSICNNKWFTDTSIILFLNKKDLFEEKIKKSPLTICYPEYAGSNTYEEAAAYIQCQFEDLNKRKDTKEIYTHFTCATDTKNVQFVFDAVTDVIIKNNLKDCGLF
Chain of Cytochrome P450 2D6 (Homo sapiens) (P10635 whole entry, looked up): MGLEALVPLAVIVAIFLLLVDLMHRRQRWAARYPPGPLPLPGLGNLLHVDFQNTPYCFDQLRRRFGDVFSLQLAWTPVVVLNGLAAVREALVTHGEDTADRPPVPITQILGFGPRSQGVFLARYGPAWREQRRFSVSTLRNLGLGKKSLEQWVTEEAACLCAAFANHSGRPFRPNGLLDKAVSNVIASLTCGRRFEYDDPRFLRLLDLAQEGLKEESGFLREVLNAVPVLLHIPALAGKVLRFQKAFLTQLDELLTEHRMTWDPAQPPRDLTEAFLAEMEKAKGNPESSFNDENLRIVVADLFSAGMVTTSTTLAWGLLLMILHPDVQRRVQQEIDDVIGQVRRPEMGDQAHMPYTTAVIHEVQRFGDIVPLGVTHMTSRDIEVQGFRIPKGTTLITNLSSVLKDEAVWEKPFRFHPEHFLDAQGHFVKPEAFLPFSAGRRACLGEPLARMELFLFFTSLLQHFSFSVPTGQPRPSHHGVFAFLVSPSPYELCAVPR
Chain of Cytochrome P450 2C9 (Homo sapiens) (P11712 whole entry, looked up): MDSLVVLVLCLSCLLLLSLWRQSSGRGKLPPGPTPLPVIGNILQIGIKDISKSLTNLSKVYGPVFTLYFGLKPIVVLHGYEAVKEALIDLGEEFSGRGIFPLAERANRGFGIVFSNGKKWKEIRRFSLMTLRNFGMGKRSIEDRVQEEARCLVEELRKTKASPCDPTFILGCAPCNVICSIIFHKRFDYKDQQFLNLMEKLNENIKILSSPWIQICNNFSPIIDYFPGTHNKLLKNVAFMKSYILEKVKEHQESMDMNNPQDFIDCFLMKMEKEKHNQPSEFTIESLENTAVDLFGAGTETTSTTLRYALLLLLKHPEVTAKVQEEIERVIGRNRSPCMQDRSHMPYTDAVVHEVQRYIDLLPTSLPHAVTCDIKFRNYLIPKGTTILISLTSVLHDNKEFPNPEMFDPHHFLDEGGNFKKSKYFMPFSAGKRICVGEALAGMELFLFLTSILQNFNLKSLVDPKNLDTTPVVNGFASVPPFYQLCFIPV
Chain of Cytochrome P450 2C19 (Homo sapiens) (P33261 whole entry, looked up): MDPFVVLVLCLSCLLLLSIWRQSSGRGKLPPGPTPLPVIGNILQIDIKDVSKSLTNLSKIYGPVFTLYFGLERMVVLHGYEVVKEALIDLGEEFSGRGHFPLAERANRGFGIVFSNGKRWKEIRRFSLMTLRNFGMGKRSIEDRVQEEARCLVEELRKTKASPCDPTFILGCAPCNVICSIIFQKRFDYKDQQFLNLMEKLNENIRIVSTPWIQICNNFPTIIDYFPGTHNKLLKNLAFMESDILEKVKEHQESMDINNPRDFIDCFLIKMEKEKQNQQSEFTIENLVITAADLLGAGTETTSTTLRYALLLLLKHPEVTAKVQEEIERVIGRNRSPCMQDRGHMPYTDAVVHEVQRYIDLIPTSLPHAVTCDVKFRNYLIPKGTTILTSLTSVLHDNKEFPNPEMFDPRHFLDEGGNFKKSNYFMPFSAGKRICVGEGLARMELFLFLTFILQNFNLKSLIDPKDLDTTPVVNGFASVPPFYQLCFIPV

Regarding `COc1cc(Cc2cnc(N)nc2N)cc(OC)c1OC`, the compound was called inactive in experiment [1], in experiment [3], in [4], in experiment [6], in [8] and in experiment [9]. In addition, the call in [10] and in [12] was inactive. Besides, the Potency entry in experiment [2], in experiment [5] and in [11] was “inactive” throughout. The caspase-3 activation in experiment [7] is 0.291%.

For `Cc1ccc(=O)n(-c2ccccc2)c1`, the Potency result in [11], in [13], in experiment [14], in experiment [15] and in experiment [16] was “inactive” throughout.

With `CCN1CCc2nc(N)oc2CC1`, in experiment [11], the Potency result was “inactive”.

On to `O=C(CCCN1CCC(O)(c2cccc(C(F)(F)F)c2)CC1)c1ccc(F)cc1`, for which the Potency entry in experiment [11] is “inactive”.

As for `CCN(CC)CCNC(=O)c1cc(S(C)(=O)=O)ccc1OC`, the Potency result in [11], in [13] and in experiment [15] was “inactive” throughout. The compound was called inactive in [17] and in experiment [12].

For `CSc1ccc(C(=O)c2[nH]c(=O)[nH]c2C)cc1`, in experiment [11], the Potency entry was “inactive”.

As to `Cc1ccc(Cl)c(Nc2ccccc2C(=O)O)c1Cl`, the Potency result in experiment [11] is “inactive”. In [13], the Potency was 7.94 µM (active) and 1.26 µM (active). Further, the result in experiment [17], in experiment [12] and in experiment [18] was inactive.

Take `COC(=O)[C@@H](N)Cc1ccc(O)c(O)c1`: in experiment [11], the Potency entry is “inactive”.

In the case of `Nc1nc(N)c2nc(-c3ccccc3)c(N)nc2n1`, the compound was classed as inactive in [3], in experiment [6], in experiment [8], in experiment [9], in [10] and in experiment [12]. Besides, the Potency result in experiment [11] is “inactive”.

In the case of `CCc1c(C)[nH]c2c1C(=O)C(CN1CCOCC1)CC2` (stereo not given), the Potency result in [11] is “inactive”.

Turning to `NC(=Nc1ccccc1)Nc1ccccc1`, the compound was called inactive in experiment [1], in [3], in [4], in experiment [6], in [8] and in experiment [9]. The call in experiment [10] and in experiment [17] was inactive. Besides, the Potency entry in [2] and in experiment [5] was “inactive” each time. In experiment [7], the caspase-3 activation is 0.122%.

As for `CCC(=O)c1ccc2c(c1)N(CCCN(C)C)c1ccccc1S2`, the Potency result in experiment [11] and in [15] was “inactive” each time. Besides, the Potency in [14] was 2 µM (active).

`CCCC(C(=O)OCCN(CC)CC)(c1ccccc1)c1ccccc1`: the Potency result in experiment [11] is “inactive”. The Potency in [14] is 63.1 nM (active) and 15.8 nM (active). Also, the compound was called inactive in experiment [12] and in experiment [18].

Consider `CN(C)CC/C=C1\c2ccccc2COc2ccccc21`, for which the Potency entry in [11] is “inactive”. In addition, in experiment [14], the Potency is 3.16 µM (active) and 3.98 µM (active). Moreover, the outcome in experiment [18] was inactive.

For the origin of these results see PubChem BioAssay (NCATS).
